The values that follow come from PubChem BioAssay (NCATS).

Results filed as inconclusive are left out. Unmarked numbers belong to inactive results. Activity calls are given as the source filed them. Unless noted, calls follow the shape of the dose curve; as a rule, active = well fitted curve in the direction sought with a large enough effect; inconclusive = small, poorly fitted or top-dose-only effect, or another doubt; inactive = no such curve, though single readings can be large; an effect the other way counts as inactive or inconclusive.
Potency is read from the fitted curve at half-maximal effect.

One assay addresses Aldehyde dehydrogenase, mitochondrial (Homo sapiens) (UniProt P05091). The experiment in a line: qHTS for Inhibitors of the Aldehyde Dehydrogenase Family (ALDH2) Validation screens (AID 2061302; active = well fitted inhibition curve with a large enough effect; title and protocol of this record describe different tests;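 as to activity change, negative = inhibition: plate controls were DMSO vehicle for no effect and maximal DPI positive control response for full effect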). To be noted: ALDH inhibition qHTS; series mostly up to 42.6 µM; activity change, negative = inhibition: at the top concentration. For orientation: In qHTS, concentration-response curves come from the screen itself.
Take `CC(C)c1c(C(=O)Nc2ccccc2)c(-c2ccccc2)c(-c2ccc(F)cc2)n1CC[C@@H](O)C[C@@H](O)CC(=O)O`: the “activity change, negative = inhibition” value was 7.62%.
Same read-out and setting: then `CCN(CC)CCCC(C)Nc1ccnc2cc(Cl)ccc12` (centres undefined), with -0.459%; and `OC(CCN1CCCCC1)(c1ccccc1)C1CCCCC1` (centres undefined), with -11.7%.
The same measure, in the same setting: next, `CC(C)NCC(O)c1cc(O)cc(O)c1` (centres undefined): -0.86%.
`CC(C)(C)OC(=O)N1CCN(c2cccc(NCc3ccc(-c4ccc(C#N)cc4)o3)c2)CC1`: the Potency is 1780 nM (active).

The next assay has the same target. The experiment in a line: qHTS for Inhibitors of the Aldehyde Dehydrogenase Family (ALDH2) Confirmatory screens (AID 2061303; active = well fitted inhibition curve with a large enough effect; title and protocol of this record describe different tests; also: nearly all actives have a fitted effect of over 45% in size; as to activity change, negative = inhibition: % is scaled to controls: 0 for no effect and ±100 for the full control effect). Particulars: ALDH inhibition qHTS; series mostly up to 45.4 µM; activity change, negative = inhibition: at the top concentration.
With `CC(C)(C)OC(=O)N1CCN(c2ncc(NCc3ccc(-c4ccc(C#N)cc4)o3)cn2)CC1`, the Potency is 100 nM (active).
Same read-out and setting: next, `CC(C)(C)OC(=O)N1CCN(c2ccc(NCc3ccc(-c4ccc(C#N)cc4)o3)cc2)CC1`: 79.4 nM (active).
Consider `N#Cc1ccc(-c2ccc(CNc3ccc(N4CCC(C(F)(F)F)CC4)cc3)o2)cc1`, for which the Potency is 35.7 nM (active).
In the case of `CC(C)(C)OC(=O)N1CCC(c2ccc(NCc3ccc(-c4ccc(C#N)cc4)o3)cc2)CC1`, the Potency was 112 nM (active).
Still for that read-out and setting: next, `CCOC(=O)C1CCN(c2ccc(NCc3ccc(-c4ccc(C#N)cc4)o3)cc2)CC1`: 35.5 nM (active).
As to `O=C(O)CN(CCOCCOCCN(CC(=O)O)CC(=O)O)CC(=O)O`, the “activity change, negative = inhibition” value was -7.79%.
As for `Cc1ccc(S(=O)(=O)NC(=O)NN2CCCCCC2)cc1`, the “activity change, negative = inhibition” value is -2.41%.
For `CN1Cc2sccc2C(c2ccc(O)c(O)c2)C1` (centres undefined), the “activity change, negative = inhibition” value is -15.8%.
Still for that read-out and setting: next, `COCC(=O)O[C@]1(CCN(C)CCCc2nc3ccccc3[nH]2)CCc2cc(F)ccc2[C@@H]1C(C)C`: 3.71%; `CCC(NC(C)C)C(O)c1ccc(O)c(O)c1` (centres undefined): -11.7%.
On the same count and under the same terms, then `CCN(CC)CCNC(=O)c1ccc(N)cc1`, with -9.18%; and `CC(C)NCC(O)c1ccc(O)c(O)c1` (centres undefined), with -9.04%.
Take `CC(C)(C)OC(=O)N1CCN(c2cnc(NCc3ccc(-c4ccc(C#N)cc4)o3)cn2)CC1`: the Potency is 355 nM (active).
Consider `CC(C)(C)OC(=O)N1CCN(c2ccc(NCc3ccc(-c4ccc(C#N)cc4)o3)nc2)CC1`, for which the Potency was 447 nM (active).
For `O=C(O)/C=C/c1ccc(O)c(O)c1`, the “activity change, negative = inhibition” value is -10.5%.
As for `N#Cc1ccc(-c2ccc(CNc3ccc(N4CCC(C#N)CC4)cc3)o2)cc1`, the Potency was 100 nM (active).
As for `CC(C)(C)OC(=O)N1CCN(c2cnc(NCc3ccc(-c4ccc(C#N)cc4)o3)nc2)CC1`, the Potency was 2240 nM (active).
On the same count and under the same terms, next, `O=C1CCc2cc(OCCCCc3nnnn3C3CCCCC3)ccc2N1`: 631 nM (active); `CC(C)(C)OC(=O)N1CCN(c2ccc(NCc3ccc(-c4ccc(C#N)cc4)o3)cn2)CC1`: 35.7 nM (active).
Same read-out and setting: then `CC(C)(C)OC(=O)N1CCN(c2cccc(NCc3ccc(-c4ccc(C#N)cc4)o3)c2)CC1`, with 1120 nM (active).

Tested on in a further assay: not listed separately
The experiment in a line: qHTS for Inhibitors of the Aldehyde Dehydrogenase Family (ALDH1A2, ALDH1A3, ALDH2, ALDH3A1) (AID 2061307). Also: nearly all actives have a fitted effect of over 50% in size. As to Potency: test system not described further here. As to activity change, negative = inhibition: % is scaled to controls: 0 for no effect and ±100 for the full control effect. To be noted: ALDH inhibition qHTS; series mostly up to 50.3 µM; activity change, negative = inhibition: at the top concentration.
For `CC(C)(C)OC(=O)N1CCN(c2ncc(NCc3ccc(-c4ccc(C#N)cc4)o3)cn2)CC1`, the Potency is 283 nM (active).
The same measure, in the same setting: then `CC(C)(C)OC(=O)N1CCN(c2ccc(NCc3ccc(-c4ccc(C#N)cc4)o3)cc2)CC1`, with 4470 nM (active); and `N#Cc1ccc(-c2ccc(CNc3ccc(N4CCC(C(F)(F)F)CC4)cc3)o2)cc1`, with 712 nM (active); and `CC(C)(C)OC(=O)N1CCC(c2ccc(NCc3ccc(-c4ccc(C#N)cc4)o3)cc2)CC1`, with 896 nM (active).
Turning to `CCOC(=O)C1CCN(c2ccc(NCc3ccc(-c4ccc(C#N)cc4)o3)cc2)CC1`, the Potency was 634 nM (active).
Regarding `O=C(O)CN(CCOCCOCCN(CC(=O)O)CC(=O)O)CC(=O)O`, the “activity change, negative = inhibition” value was 4.14%.
Still for that read-out and setting: next, `CN1Cc2sccc2C(c2ccc(O)c(O)c2)C1` (centres undefined): -8.66%; `COCC(=O)O[C@]1(CCN(C)CCCc2nc3ccccc3[nH]2)CCc2cc(F)ccc2[C@@H]1C(C)C`: 118%.
Same read-out and setting: then `CCC(NC(C)C)C(O)c1ccc(O)c(O)c1` (centres undefined), with -0.44%; and `CCN(CC)CCNC(=O)c1ccc(N)cc1`, with 3.69%.
Same read-out and setting: then `CC(C)NCC(O)c1ccc(O)c(O)c1` (centres undefined), with -2.55%.
On to `CC(C)(C)OC(=O)N1CCN(c2cnc(NCc3ccc(-c4ccc(C#N)cc4)o3)cn2)CC1`, for which the Potency is 3180 nM (active).
Same read-out and setting: then `CC(C)(C)OC(=O)N1CCN(c2ccc(NCc3ccc(-c4ccc(C#N)cc4)o3)nc2)CC1`, with 15800 nM (active).
For the compound `O=C(O)/C=C/c1ccc(O)c(O)c1`, the “activity change, negative = inhibition” value was 2.07%.
Consider `N#Cc1ccc(-c2ccc(CNc3ccc(N4CCC(C#N)CC4)cc3)o2)cc1`, for which the Potency was 1270 nM (active).
The same measure, in the same setting: then `CC(C)(C)OC(=O)N1CCN(c2cnc(NCc3ccc(-c4ccc(C#N)cc4)o3)nc2)CC1`, with 5650 nM (active).
Still for that read-out and setting: then `CC(C)(C)OC(=O)N1CCN(c2ccc(NCc3ccc(-c4ccc(C#N)cc4)o3)cn2)CC1`, with 6310 nM (active).
Still for that read-out and setting: then `CC(C)(C)OC(=O)N1CCN(c2cccc(NCc3ccc(-c4ccc(C#N)cc4)o3)c2)CC1`, with 1590 nM (active).

In a further assay the target is Aldehyde dehydrogenase, mitochondrial (Homo sapiens) (UniProt P05091). The experiment in a line: qHTS for Inhibitors of the Aldehyde Dehydrogenase Family (ALDH2) Primary screen (AID 2061308). Also: nearly all actives have a fitted effect of over 55% in size.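 As to activity change, negative = inhibition: plate controls were vehicle for no effect and reference inhibitor for full effect.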 Particulars: ALDH2 enzyme inhibition qHTS, 1536-well; series mostly up to 56 µM; activity change, negative = inhibition: at the top concentration.
`CC(C)(C)OC(=O)N1CCN(c2ncc(NCc3ccc(-c4ccc(C#N)cc4)o3)cn2)CC1`: the Potency is 100 nM (active).
Regarding `CC(C)(C)OC(=O)N1CCN(c2ccc(NCc3ccc(-c4ccc(C#N)cc4)o3)cc2)CC1`, the “activity change, negative = inhibition” value is -17.8%.
With `N#Cc1ccc(-c2ccc(CNc3ccc(N4CCC(C(F)(F)F)CC4)cc3)o2)cc1`, the “activity change, negative = inhibition” value was -76.5%.
Turning to `CCOC(=O)C1CCN(c2ccc(NCc3ccc(-c4ccc(C#N)cc4)o3)cc2)CC1`, the “activity change, negative = inhibition” value is -69.5%.
On the same count and under the same terms, next, `CC(=O)O[C@]1(C(C)=O)CC[C@H]2[C@@H]3C=C(Cl)C4=CC(=O)[C@@H]5C[C@@H]5[C@]4(C)[C@H]3CC[C@@]21C`: 3.12%; `Clc1ccc2c(c1)C(N1CCNCC1)=Nc1ccccc1O2`: 10.6%.
Consider `N#Cc1ccc(-c2ccc(CNc3ccc(N4CCC(C#N)CC4)cc3)o2)cc1`, for which the Potency was 100 nM (active).
Consider `Cc1ccc(-c2cc(C(F)(F)F)nn2-c2ccc(S(N)(=O)=O)cc2)cc1`, for which the “activity change, negative = inhibition” value was -6.3%.
Still for that read-out and setting: next, `CC(C)c1c(C(=O)Nc2ccccc2)c(-c2ccccc2)c(-c2ccc(F)cc2)n1CC[C@@H](O)C[C@@H](O)CC(=O)O`: 5.68% [at 16.9 µM].
Same read-out and setting: then `CCN(CC)CCCC(C)Nc1ccnc2cc(Cl)ccc12` (centres undefined), with 0.897% [at 11.2 µM].
`CC(C)(C)OC(=O)N1CCN(c2cccc(NCc3ccc(-c4ccc(C#N)cc4)o3)c2)CC1`: the Potency was 282 nM (active).
